Results reported in PubChem BioAssay (EPA / NIEHS).
Where “and” joins values, the source holds several entries; their conditions need not be identical. Equal entries are not always repeated. Results filed as inconclusive are left out. Some compounds were tested as several samples or in several runs, with calls that do not always agree. Calls of active or inactive are those of the source. How the source made its calls: active means hit-call score of the fitted dose curve at least 0.9, where 1 is the maximum; inconclusive means response in the unintended direction; inactive means score below 0.9.

Test: TOX21_p53_BLA_p3_viability: Viability Assessment in the Tox21 HCT-116 p53 Agonism Beta-lactamase Assay, Phase 3 (AID 2283593);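 further: cells exposed to compound for 16 h before reading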
Description: TOX21_p53_BLA_p3 is a cell-based, single-readout assay that uses HCT116, a human intestinal cell line, […] in a 1536-well plate.TOX21_p53_BLA_p3_viability is an assay readout measuring cellular ATP content and detected with CellTiter-Glo Luciferase-coupled ATP quantitation.TOX21_p53_BLA_p3_viability used a type of viability reporter where loss-of-signal activity can be used to understand changes in the cell viability. Furthermore, this assay endpoint can be referred to as a secondary readout, because this assay has produced multiple assay endpoints where this one serves a viability function. To generalize the intended target to other relatable targets, this assay endpoint is annotated to the cell cycle intended target family, where the subfamily is cytotoxicity.
Thawing Method: Place 14 mL of pre-warmed thaw medium into a 15 mL of conical tub. Remove the vial of cells to be thawed from liquid nitrogen and thaw rapidly by placing at 37C in a water bath with gentle agitation for 1-2 minutes. Decontaminate the vial by wiping with 70% ethanol before opening in a biological safety cabinet. Transfer the vial contents drop-wise into 14 mL of thaw medium in a sterile 15-mL conical tub. Centrifuge cells at 900 rpm for 4 minutes and resuspend in thaw medium. Transfer contents to the T75 tissue culture flask containing Thaw Medium and place flask in a humidified 37C/5% CO2 incubator. Switch to growth medium at first passage.Propagation Method: Aspirate medium, rinse once in DPBS, add 0.25% Trypsin/EDTA and swirl to coat the cell evenly. Add an equal volume of Growth Medium to inactivate Trypsin after 2-3 minutes incubation at 37C. Centrifuge cells at 900 rpm for 4 minutes and resuspend in growth medium. Cell should be passage or fed at least twice a week.Assay Protocol: Harvest cells from culture in growth medium and resuspend in assay medium. 2.2 Dispense 4000 cells/5 uL/well into 1536-well black/clear bottom plates using a Multidrop dispenser. After the cells were incubated at 37C for 5 hours, 23 nL of compounds dissolved in DMSO were transferred to the assay plate by a PinTool resulting in a 217-fold dilution. Incubate the plates for 16 hours at 37C, 5% CO2. Add 1 uL of 6X LiveBLAzer FRET B/G (CCF4-AM) Substrate Mixture to each well using a BioRAPTR dispenser and incubate the plates at room temperature for 2 hours. Measure fluorescence intensity at 460 and 530 nm emission and 405 nm excitation by an Envision detector. Data is expressed as the ratio of 460nm/530nm emissions. Add 4 uL of Cell-titer Glo to each well using BioRAPTR and incubate the plates at room temperature for […]. For cell viability readout that measures cytotoxicity, 4 ul/well of CellTiter-Glo reagent was added into the assay plates using a Flying Reagent Dispenser. After 30 min incubation at room temperature, the luminescence intensity in the plates was measured using a ViewLux plate reader.

With `COC(=O)CCC(=O)OC` as the molecule, how does the outcome read?
Its outcome is “inactive”.

Which outcome does the source give for `CCCCCCCCCCCCCCOS(=O)(=O)O` here?
The outcome was “inactive”.

For `OCC(CO)n1cnc(-c2ccc(F)cc2)c1-c1ccnc(Oc2ccccc2)n1`, which outcome is on record?
The outcome was “inactive”.

Which AC50 does the source give for `Cc1c(C)c2c(c(C)c1O)CCC(C)(COc1ccc(CC3SC(=O)NC3=O)cc1)O2` (centres undefined) here?
Its AC50 is 73.8 µM (active).

For `CCCCC(CC)CO` (centres undefined), which outcome is on record?
Its outcome is “inactive”.

For `CCc1cc(C2=C(C(=O)O)N(c3ccccc3C(F)(F)F)S(=O)(=O)c3ccccc32)cc2c1OCO2`, which outcome is on record?
The outcome was “inactive”.

Which outcome does the source give for `CCCCCCCC(=O)OC` here?
Its outcome is “inactive”.

For `COc1ccc(OC(F)(F)F)cc1CN[C@H]1CCCN[C@H]1c1ccccc1`, which outcome is on record?
The outcome was “inactive”.

For `CCCCCCCCCC[N+](C)(C)[O-]`, which outcome is on record?
The outcome was “inactive”.

With `COC(=O)[C@H]1[C@H]2C[C@@H]3c4[nH]c5cc(OC)ccc5c4CCN3C[C@H]2C[C@@H](OC(=O)c2cc(OC)c(OC)c(OC)c2)[C@@H]1OC` as the molecule, how does the outcome read?
Its outcome is “inactive”.

Which outcome does the source give for `O=[Si]=O` here?
The outcome was “inactive”.

For `Oc1ccccc1O`, which outcome is on record?
The outcome was “inactive”.

And the AC50?
Its AC50 is 74.5 µM (active).

With `O=C1c2c(O)cccc2Cc2cccc(O)c21` as the molecule, how does the outcome read?
Its outcome is “inactive”.

For `NC(=Nc1ccccc1)Nc1ccccc1`, which outcome is on record?
Its outcome is “inactive”.

For `CN(C)C(=O)NC1(c2ccccc2)CCN(CCC[C@]2(c3ccc(Cl)c(Cl)c3)CCCN(C(=O)c3ccccc3)C2)CC1`, which outcome is on record?
The outcome was “inactive”.

For `Cc1ccc(C(C)(C)C)c(O)c1`, which outcome is on record?
The outcome was “inactive”.

Which outcome does the source give for `Cc1cc(Cc2ccc(N)c(C)c2)ccc1N` here?
The outcome was “inactive”.

Which outcome does the source give for `Nc1nc(Cl)nc2c1ncn2[C@H]1C[C@H](O)[C@@H](CO)O1` here?
The outcome was “inactive”.

For `CCCCC(CC)COC(=O)CCCCCCCC(=O)OCC(CC)CCCC` (centres undefined), which outcome is on record?
Its outcome is “inactive”.

Which outcome does the source give for `NCCOCCOCCN` here?
The outcome was “inactive”.

Which outcome does the source give for `C=CCc1ccc(OC)c(OC)c1` here?
The outcome was “inactive”.

Which outcome does the source give for `CC(C)(C)c1ccccc1` here?
The outcome was “inactive”.

For `CCOCCOCCO`, which outcome is on record?
The outcome was “inactive”.

For `CC(C)(O)c1ccc(CNC(=O)c2cccnc2Oc2ccc(F)cc2)cc1`, which outcome is on record?
Its outcome is “inactive”.

For `O=C1OC(c2ccc(O)cc2)(c2ccc(O)cc2)c2ccccc21`, which outcome is on record?
Its outcome is “inactive”.

For `c1ccc2occc2c1`, which outcome is on record?
Its outcome is “inactive”.

With `O=C1O[C@H]([C@H](O)CO)C(O)=C1O` as the molecule, how does the outcome read?
Its outcome is “inactive”.

With `CCCC[C@H]1CN(CC2CCOCC2)C(=O)OC12CCN(C1(C)CCN(C(=O)c3c(C)ncnc3C)CC1)CC2` as the molecule, how does the outcome read?
Its outcome is “inactive”.

For `CCCCC(CC)COP(=O)(OCC(CC)CCCC)OCC(CC)CCCC` (centres undefined), which outcome is on record?
The outcome was “inactive”.

Which AC50 does the source give for `CCc1nc(N)nc(N)c1-c1ccc(Cl)cc1` here?
The AC50 was 46.1 µM (active) and 18.5 µM (active).

For `O=C(O)c1[nH]n(-c2ccc(S(=O)(=O)O)cc2)c(=O)c1N=Nc1ccc(S(=O)(=O)O)cc1`, which outcome is on record?
The outcome was “inactive”.

With `S=c1[nH]c2ccccc2s1` as the molecule, how does the outcome read?
Its outcome is “inactive”.

For `CCC(C)N(C)C(=O)c1cc2ccccc2c(-c2ccccc2Cl)n1` (centres undefined), which outcome is on record?
The outcome was “inactive”.

Which AC50 does the source give for `Oc1ccc(O)cc1` here?
Its AC50 is 42.5 µM (active) and 61.1 µM (active) and 38.2 µM (active).

Which outcome does the source give for `CO[C@@H]1COCC[C@@H]1N[C@@H]1CC[C@@](C(=O)N2CCc3ncc(C(F)(F)F)cc3C2)(C(C)C)C1` here?
Its outcome is “inactive”.

Which outcome does the source give for `CS(=O)(=O)c1ccc([C@@H](C[C@H]2CCC(=O)C2)C(=O)Nc2cnccn2)cc1Cl` here?
The outcome was “inactive”.

For `CN(C)CCCN1c2ccccc2Sc2ccc(Cl)cc21`, which outcome is on record?
The outcome was “inactive”.

Which outcome does the source give for `O=C(O)CN(CC(=O)O)CC(=O)O` here?
The outcome was “inactive”.
